Experiment [1] addresses Sphingosine kinase 1 (Homo sapiens) (UniProt Q9NYA1). The note with it: at 1 µM.
Experiment [2] deals with T1, Sphingosine kinase 2 (Homo sapiens) (UniProt Q9NRA0).
T1 sequence (whole entry): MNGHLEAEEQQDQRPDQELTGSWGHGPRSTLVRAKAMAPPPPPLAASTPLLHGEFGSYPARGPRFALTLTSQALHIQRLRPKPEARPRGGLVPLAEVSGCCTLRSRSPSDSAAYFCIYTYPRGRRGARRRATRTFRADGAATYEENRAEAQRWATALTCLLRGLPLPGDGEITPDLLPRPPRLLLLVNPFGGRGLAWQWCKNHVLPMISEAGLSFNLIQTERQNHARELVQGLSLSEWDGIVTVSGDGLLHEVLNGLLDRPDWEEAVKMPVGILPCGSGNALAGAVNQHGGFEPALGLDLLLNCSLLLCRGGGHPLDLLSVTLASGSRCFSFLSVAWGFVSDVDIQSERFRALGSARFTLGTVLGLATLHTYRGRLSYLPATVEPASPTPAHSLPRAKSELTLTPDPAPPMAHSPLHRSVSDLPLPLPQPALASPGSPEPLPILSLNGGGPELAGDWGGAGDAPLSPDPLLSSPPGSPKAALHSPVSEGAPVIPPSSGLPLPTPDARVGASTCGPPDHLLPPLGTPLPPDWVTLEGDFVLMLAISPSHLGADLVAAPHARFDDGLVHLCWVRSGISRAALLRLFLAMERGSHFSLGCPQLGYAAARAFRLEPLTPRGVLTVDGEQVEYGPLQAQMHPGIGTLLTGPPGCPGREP
The settings on record: at 0.1 µM.

For experiment [3], the target named is T1, Sphingosine kinase 2 (Homo sapiens). The note with it: at 1 µM.
Experiment [4] addresses Casein kinase II subunit alpha (Homo sapiens) (UniProt P68400). The note with it: at 0.1 µM.
The target is the same in experiment [5]. The settings on record: at 1 µM.
Experiment [6] has as its target T2, Inhibitor of nuclear factor kappa-B kinase subunit alpha (Homo sapiens) (UniProt O15111).
T2 sequence (whole entry): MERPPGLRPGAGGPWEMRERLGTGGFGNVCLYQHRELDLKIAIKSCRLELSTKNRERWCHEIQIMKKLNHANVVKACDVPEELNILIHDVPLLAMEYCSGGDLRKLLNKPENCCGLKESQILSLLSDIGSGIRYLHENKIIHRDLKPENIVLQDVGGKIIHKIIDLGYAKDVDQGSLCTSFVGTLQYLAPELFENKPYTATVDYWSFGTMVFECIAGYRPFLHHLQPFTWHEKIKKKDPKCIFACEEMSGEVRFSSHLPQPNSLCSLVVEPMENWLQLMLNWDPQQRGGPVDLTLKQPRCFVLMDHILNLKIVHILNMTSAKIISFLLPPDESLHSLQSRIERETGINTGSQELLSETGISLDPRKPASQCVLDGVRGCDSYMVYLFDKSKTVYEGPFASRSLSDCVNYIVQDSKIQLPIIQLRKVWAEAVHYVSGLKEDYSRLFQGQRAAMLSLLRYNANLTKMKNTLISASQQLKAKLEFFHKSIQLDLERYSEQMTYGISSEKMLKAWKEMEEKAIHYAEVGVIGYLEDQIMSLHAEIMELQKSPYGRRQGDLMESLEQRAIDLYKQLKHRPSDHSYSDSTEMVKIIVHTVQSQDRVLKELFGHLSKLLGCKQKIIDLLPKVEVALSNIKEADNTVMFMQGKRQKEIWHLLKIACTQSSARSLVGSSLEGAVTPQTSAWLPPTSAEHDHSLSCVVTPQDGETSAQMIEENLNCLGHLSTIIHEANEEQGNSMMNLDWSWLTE
The settings on record: at 0.1 µM.

Experiment [7] concerns the target T2, Inhibitor of nuclear factor kappa-B kinase subunit alpha (Homo sapiens). The note with it: at 1 µM.
For experiment [8], the target named is T3, Inhibitor of nuclear factor kappa-B kinase subunit beta (Homo sapiens) (UniProt O14920).
T3 sequence (whole entry): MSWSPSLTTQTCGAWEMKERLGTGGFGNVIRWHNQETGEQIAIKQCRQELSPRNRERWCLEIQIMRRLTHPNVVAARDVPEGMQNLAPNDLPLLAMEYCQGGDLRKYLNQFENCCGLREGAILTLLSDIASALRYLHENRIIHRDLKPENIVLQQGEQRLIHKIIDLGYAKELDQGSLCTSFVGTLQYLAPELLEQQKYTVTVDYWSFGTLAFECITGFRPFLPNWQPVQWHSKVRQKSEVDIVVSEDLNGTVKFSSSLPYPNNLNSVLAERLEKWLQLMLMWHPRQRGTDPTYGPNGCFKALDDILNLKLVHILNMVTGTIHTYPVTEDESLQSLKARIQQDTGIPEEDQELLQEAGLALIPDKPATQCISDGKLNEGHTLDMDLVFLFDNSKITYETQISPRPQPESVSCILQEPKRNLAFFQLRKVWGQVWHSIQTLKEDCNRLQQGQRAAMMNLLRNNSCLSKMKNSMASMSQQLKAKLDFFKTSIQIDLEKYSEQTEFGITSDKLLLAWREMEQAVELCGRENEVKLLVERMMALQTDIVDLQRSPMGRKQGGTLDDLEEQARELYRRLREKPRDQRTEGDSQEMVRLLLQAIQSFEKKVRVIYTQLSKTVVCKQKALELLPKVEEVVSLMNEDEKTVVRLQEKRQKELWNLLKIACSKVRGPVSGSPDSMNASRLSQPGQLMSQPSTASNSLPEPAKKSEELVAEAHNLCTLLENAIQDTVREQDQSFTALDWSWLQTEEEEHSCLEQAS
The note with it: at 0.1 µM.

Experiment [9] addresses T3, Inhibitor of nuclear factor kappa-B kinase subunit beta (Homo sapiens). The settings on record: at 1 µM.
The target of experiment [10] is T4, Inhibitor of nuclear factor kappa-B kinase subunit epsilon (Homo sapiens) (UniProt Q14164).
T4 sequence (whole entry): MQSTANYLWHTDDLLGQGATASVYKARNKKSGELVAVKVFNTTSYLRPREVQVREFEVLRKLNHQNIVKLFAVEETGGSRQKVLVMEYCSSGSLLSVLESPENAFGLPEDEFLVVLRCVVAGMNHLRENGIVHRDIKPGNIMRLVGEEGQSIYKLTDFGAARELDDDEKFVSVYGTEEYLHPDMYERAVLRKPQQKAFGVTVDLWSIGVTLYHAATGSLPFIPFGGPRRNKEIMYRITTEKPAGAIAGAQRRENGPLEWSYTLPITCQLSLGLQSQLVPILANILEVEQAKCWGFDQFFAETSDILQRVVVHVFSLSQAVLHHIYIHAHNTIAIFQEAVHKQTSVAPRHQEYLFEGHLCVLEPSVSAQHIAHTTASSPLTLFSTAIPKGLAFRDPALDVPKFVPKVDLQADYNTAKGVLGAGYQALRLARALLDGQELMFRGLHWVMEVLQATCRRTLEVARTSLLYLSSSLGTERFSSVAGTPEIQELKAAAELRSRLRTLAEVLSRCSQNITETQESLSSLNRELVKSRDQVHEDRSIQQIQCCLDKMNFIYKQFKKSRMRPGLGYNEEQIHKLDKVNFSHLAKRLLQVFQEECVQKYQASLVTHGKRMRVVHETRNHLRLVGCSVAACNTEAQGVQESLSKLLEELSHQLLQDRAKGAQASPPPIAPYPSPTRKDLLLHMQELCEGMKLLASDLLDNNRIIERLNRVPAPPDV
The settings on record: at 0.1 µM.

Experiment [11] deals with T4, Inhibitor of nuclear factor kappa-B kinase subunit epsilon (Homo sapiens). The settings on record: at 1 µM.
Experiment [12] has as its target T5, Serine/threonine-protein kinase Nek1 (Homo sapiens) (UniProt Q96PY6).
T5 sequence (whole entry): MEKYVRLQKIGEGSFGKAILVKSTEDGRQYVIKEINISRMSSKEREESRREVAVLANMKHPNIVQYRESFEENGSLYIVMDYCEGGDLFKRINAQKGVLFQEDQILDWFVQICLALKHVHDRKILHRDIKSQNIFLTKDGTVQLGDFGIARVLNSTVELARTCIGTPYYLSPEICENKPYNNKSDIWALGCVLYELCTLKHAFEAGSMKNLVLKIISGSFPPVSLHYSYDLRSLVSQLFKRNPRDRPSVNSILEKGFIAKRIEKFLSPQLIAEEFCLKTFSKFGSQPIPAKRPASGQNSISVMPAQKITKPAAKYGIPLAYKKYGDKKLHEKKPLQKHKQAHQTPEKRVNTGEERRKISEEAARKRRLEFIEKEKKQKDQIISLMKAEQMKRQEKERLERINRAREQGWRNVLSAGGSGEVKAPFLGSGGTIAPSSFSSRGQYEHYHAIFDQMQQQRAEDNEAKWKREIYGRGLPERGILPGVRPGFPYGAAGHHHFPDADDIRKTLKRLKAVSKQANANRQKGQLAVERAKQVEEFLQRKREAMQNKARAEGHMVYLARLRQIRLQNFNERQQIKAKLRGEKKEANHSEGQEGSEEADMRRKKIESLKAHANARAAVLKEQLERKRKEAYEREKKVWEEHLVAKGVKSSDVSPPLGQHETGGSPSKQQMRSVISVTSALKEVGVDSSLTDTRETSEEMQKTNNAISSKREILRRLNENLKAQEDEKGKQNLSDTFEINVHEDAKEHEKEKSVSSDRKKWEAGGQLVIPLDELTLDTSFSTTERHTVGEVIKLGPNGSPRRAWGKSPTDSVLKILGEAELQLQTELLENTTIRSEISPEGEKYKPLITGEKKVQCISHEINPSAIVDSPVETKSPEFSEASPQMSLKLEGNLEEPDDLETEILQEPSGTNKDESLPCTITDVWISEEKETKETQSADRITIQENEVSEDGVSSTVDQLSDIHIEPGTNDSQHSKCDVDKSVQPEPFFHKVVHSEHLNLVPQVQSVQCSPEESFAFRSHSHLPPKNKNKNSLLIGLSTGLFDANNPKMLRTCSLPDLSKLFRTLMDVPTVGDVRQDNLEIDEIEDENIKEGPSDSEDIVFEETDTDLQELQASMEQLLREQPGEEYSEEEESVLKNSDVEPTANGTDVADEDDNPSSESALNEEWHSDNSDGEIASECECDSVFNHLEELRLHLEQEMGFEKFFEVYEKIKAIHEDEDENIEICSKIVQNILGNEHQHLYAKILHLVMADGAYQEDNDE
The settings on record: at 0.1 µM.

Experiment [13] addresses T5, Serine/threonine-protein kinase Nek1 (Homo sapiens). The settings on record: at 1 µM.
The target in experiment [14] is T6, Serine/threonine-protein kinase Nek2 (Homo sapiens) (UniProt P51955).
T6 sequence (whole entry): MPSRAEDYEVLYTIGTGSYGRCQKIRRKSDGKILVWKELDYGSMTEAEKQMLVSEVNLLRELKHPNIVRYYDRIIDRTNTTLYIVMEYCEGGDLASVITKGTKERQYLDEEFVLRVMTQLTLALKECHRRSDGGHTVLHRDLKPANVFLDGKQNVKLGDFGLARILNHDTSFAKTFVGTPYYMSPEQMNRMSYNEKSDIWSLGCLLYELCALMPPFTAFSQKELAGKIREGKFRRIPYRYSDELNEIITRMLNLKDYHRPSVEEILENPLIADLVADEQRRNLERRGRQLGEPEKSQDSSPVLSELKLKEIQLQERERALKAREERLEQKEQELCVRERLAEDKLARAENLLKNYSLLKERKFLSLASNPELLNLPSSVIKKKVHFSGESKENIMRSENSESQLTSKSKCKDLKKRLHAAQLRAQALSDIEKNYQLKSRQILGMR
The settings on record: at 0.1 µM.

The target in experiment [15] is T6, Serine/threonine-protein kinase Nek2 (Homo sapiens). The settings on record: at 1 µM.
The target in experiment [16] is Serine/threonine-protein kinase Nek6 (Homo sapiens) (UniProt Q9HC98). The settings on record: at 0.1 µM.
The target is the same in experiment [17]. The settings on record: at 1 µM.
The target in experiment [18] is Serine/threonine-protein kinase Nek7 (Homo sapiens) (UniProt Q8TDX7). The settings on record: at 0.1 µM.
The target is the same in experiment [19]. The settings on record: at 1 µM.
For experiment [20], the target named is T7, Serine/threonine-protein kinase Nek9 (Homo sapiens) (UniProt Q8TD19).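 Also: reported value is the mean percent inhibition of NEK9.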
T7 sequence (whole entry): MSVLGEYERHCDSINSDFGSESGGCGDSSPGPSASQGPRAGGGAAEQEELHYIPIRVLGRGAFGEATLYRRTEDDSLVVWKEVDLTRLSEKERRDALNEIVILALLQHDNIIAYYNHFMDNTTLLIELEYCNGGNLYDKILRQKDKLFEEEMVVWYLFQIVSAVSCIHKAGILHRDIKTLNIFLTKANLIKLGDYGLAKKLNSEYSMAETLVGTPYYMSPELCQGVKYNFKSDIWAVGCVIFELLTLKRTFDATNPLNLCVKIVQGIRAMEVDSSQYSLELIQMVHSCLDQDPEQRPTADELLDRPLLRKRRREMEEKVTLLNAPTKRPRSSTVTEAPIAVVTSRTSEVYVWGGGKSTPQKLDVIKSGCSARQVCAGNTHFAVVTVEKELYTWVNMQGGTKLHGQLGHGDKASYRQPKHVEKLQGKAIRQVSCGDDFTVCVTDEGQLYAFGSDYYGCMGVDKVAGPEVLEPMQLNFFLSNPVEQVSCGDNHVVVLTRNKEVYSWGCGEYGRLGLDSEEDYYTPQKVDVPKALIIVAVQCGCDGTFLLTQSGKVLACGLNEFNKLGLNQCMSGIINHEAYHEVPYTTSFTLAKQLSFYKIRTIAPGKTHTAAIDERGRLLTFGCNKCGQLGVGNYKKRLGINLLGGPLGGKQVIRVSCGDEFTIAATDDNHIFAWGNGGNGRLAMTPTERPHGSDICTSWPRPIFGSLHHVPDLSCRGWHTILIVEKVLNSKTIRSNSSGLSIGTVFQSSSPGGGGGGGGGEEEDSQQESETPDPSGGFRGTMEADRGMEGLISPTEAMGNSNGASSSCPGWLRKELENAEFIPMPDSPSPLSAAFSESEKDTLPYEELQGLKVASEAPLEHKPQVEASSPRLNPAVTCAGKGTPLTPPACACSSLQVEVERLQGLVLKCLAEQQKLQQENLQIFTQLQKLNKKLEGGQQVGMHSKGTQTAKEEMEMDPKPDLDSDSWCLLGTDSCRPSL
The note with it: at 0.1 µM.

Serine/threonine-protein kinase Nek7 (Homo sapiens), sequence (Q8TDX7 whole entry, looked up): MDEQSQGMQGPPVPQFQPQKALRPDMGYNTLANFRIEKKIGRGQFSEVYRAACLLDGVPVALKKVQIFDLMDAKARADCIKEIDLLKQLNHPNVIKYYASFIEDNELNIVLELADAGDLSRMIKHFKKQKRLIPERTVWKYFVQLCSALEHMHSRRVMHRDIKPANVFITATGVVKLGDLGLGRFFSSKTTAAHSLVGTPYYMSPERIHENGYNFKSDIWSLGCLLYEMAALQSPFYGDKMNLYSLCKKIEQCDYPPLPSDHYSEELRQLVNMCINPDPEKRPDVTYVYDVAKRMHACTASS
Serine/threonine-protein kinase Nek6 (Homo sapiens), sequence (Q9HC98 whole entry): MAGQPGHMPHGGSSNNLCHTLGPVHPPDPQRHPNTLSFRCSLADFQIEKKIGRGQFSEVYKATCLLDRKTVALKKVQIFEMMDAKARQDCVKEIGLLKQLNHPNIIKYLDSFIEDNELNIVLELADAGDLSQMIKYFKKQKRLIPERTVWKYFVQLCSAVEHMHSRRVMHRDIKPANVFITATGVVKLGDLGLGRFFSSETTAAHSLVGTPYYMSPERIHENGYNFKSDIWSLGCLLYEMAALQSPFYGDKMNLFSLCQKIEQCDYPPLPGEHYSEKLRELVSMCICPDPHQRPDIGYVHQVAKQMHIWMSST
Casein kinase II subunit alpha (Homo sapiens), sequence (P68400 whole entry, looked up): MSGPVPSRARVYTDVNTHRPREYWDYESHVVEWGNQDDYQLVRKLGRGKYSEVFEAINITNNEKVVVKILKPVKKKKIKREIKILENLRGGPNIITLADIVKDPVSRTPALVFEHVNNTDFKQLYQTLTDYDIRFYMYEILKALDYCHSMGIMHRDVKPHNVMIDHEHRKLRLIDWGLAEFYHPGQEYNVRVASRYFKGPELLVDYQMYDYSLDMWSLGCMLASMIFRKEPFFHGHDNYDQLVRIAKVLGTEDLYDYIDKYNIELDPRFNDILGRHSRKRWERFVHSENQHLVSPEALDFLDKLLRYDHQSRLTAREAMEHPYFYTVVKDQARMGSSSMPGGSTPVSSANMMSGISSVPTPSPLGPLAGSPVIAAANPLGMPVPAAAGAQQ
Sphingosine kinase 1 (Homo sapiens), sequence (Q9NYA1 whole entry): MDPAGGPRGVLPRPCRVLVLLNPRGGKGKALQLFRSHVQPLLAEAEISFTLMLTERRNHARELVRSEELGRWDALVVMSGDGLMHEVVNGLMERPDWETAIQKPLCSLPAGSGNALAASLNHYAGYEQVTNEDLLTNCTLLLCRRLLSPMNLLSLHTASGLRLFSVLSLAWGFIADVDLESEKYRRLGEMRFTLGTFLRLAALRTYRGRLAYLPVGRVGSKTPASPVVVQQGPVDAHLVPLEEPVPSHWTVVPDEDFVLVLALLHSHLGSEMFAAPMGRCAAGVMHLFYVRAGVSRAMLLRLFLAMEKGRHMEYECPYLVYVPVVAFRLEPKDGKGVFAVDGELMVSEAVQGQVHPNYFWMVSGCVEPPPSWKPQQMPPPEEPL

In the case of `Cc1cccc(Nc2ncc(-c3ccccc3)o2)c1`, the inhibition in experiment [1] is 3.75%; in experiment [2] it was 0.62%; in experiment [3] it was -1.72%; in experiment [4], 4.16%; in [5] it was 3.49%; in [6], 3.87%. The inhibition in [7] worked out at 7.95%; in [8] it was 4.82%; in experiment [9], 5.08%; in experiment [10] it was 5.18%; in experiment [11], 6.48%; in experiment [12], 4.04%. In addition, the inhibition turned out to be 3.56% in experiment [13]; 3.46% in experiment [14]; 3.62% in experiment [15]; 0.75% in experiment [16]; 2.04% in [17]; 2.47% in experiment [18]. Also, the results for the inhibition in [19] and in experiment [20] were 4.58% and 8.57%, respectively.

What is called inhibition is the relative decrease from the control value, in per cent.

The values are drawn from ChEMBL document CHEMBL1961873, “Compounds: GSK PKIS; Assays: Nanosyn kinase panel” (2012).
